# Compounds with a hit are over-represented: about 4.6% of the library has one in this group of screens.
# HTT prom inh: Primary qHTS for Identification of Small Molecule Inhibitors of Huntingtin Promoter Activity. HEK293 HTT promoter firefly luciferase reporter, 24 h. Potency, µM (highest dose often 57.5 µM), for inactives: at the highest dose activity change, negative = inhibition, most hits filed as inhibitors. actives 0.93% (n = 48,000). AID 1508623, 2021; further: potency means the concentration at half of the fitted maximal effect; nearly all actives have a fitted effect of over 50% in size
#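 Luminescence was read after Dual-Glo reagent and a 10 min room-temperature incubation. Values were normalized to vehicle (0% activity) and zero RLU (-100% activity). Reporter HEK293 cells had been exposed to compounds (up to 57.5 uM final) for 24 h.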
# HTT-AS act: Primary qHTS for Identification of Small Molecule Activators of Huntingtin-Antisense Promoter Activity; actives 0.24% (n = 48,000); AID 1508624, 2021; HEK293 HTT-AS promoter firefly luciferase reporter, 24 h; response scale: percent change from vehicle, -100% = no light; Potency, µM (highest dose often 57.5 µM), inactives show at the highest dose activity change, positive = activation, usual class: activators; further: potency means the concentration at half of the fitted maximal effect; nearly all actives have a fitted effect of over 55% in size
#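 Firefly luciferase readout (Dual-Glo, 10 min RT) after 24 h, 37 °C compound exposure (final up to 57.5 uM) of HEK293 reporter cells cultured 24 h beforehand; PTC124 at 50 uM final as control inhibitor; activity scaled vehicle 0%, zero RLU -100%.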
# NTMT1 inhibitor: Primary qHTS for Inhibitors of N-terminal methyltransferase 1 (NTMT1): MTaseGlo Assay; N-terminal Xaa-Pro-Lys N-methyltransferase 1 (Homo sapiens), Q9BV86; NTMT1 MTase-Glo SAH luminescence, purified enzyme; Potency, µM (top dose mostly 114 µM), for the others: at the highest dose activity change, negative = inhibition, most hits filed as inhibitors; actives 2.5% (n = 59,000);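 further: potency means the concentration at half of the fitted maximal effect; plate controls were DMSO vehicle for no effect and no enzyme for full effect; nearly all actives have a fitted effect of over 65% in size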
# DRV1 agonist: qHTS for Agonists of Human Resolvin D1 Receptor DRV1 | AID 1346428, 2018 | actives 2.5% (n = 48,000) | CHO-K1 GPR32 beta-arrestin PathHunter luminescence, 90 min; zero percent set by DMSO-only wells | activation, % at 76.9 µM | Probable G-protein coupled receptor 32 (Homo sapiens), O75388;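 active means activation of at least 60% and not above a set upper limit, about 1 call in 100 departs from these limits; inconclusive means activation of 40% to 60%, or above that upper limit; inactive means activation under 40%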; further: 0% is about no effect
# Target sequence (O75388 whole entry, looked up): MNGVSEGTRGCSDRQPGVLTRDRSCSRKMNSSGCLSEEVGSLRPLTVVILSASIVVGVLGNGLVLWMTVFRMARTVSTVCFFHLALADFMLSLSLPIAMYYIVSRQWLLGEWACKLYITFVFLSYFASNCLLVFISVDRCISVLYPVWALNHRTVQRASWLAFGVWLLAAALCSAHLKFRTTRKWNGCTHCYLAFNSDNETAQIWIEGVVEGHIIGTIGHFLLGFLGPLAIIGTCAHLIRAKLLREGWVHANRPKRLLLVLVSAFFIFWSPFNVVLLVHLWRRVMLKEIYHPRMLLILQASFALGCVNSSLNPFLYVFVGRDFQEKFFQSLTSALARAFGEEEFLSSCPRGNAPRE
#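 Cells are plated overnight, treated with compounds in DMSO for 90 minutes at 37 °C, and developed with PathHunter detection reagent for 1 hour before luminescence is read; signal reflects beta-arrestin binding to GPR32 in engineered CHO-K1 cells.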
# Numbers without * were called inactive; ? = inconclusive; . = no result given; [ ] = remark or other dose. Unless noted, the call rests on the fitted dose curve; in most records, active means well fitted curve in the direction sought with a large enough effect; inconclusive means small, poorly fitted or top-dose-only effect, or another doubt; inactive means no such curve, though single readings can be large; an effect the other way counts as inactive or inconclusive.
SMILES,HTT prom inh,HTT-AS act,NTMT1 inhibitor,DRV1 agonist
C#Cc1cccc(Nc2ncnc3cc(OCCOC)c(OCCO)cc23)c1,?,-36%,35µM*,.
Cc1ccc(C)c(N2CCN(C(=O)NCc3noc4ccccc34)CC2)c1,?,-24%,-2%,-5
CCOC(=O)CSc1nc2ccc(NC(=O)COc3ccccc3)cc2s1,1%,-6%,3%,61*
Cc1cc(OCC(=O)Nc2cnn(CCCC(=O)O)c2)ccc1Cl,-12%,-5%,?,82*
Cc1nn(-c2ccccc2)c2c1N(CCCC(=O)NCc1ccccc1)C(=O)CS2,?,-18%,-3%,-18
Cc1[nH]c(=O)[nH]c(=O)c1S(=O)(=O)N1CCN(c2cccc(Cl)c2)CC1,-1%,-4%,-14%,9
Oc1cccc2cc(C3CC3)cnc12,.,.,8%,.
CCCCN(CCCC)S(=O)(=O)c1ccc(C(=O)Nc2sc3c(c2C(N)=O)CCN(CC)C3)cc1,-27%,-17%,2%,5
CC(=O)Nc1ccc2nc(SCc3ccccc3)sc2c1,30%,?,4%,?
CCOc1ccc(-c2nc(CSCC(=O)NCCc3ccc(OCC)c(OCC)c3)c(C)o2)cc1,14µM*,-49%,1%,2
CC(C)Cn1cc(NC(=O)N2CCN(c3cccc(C(F)(F)F)c3)CC2)c2ccccc2c1=O,?,-25%,5%,-34
Cc1ccc(-c2nc3ccccn3c2Nc2ccc3c(c2)OCO3)o1,9%,12%,16µM*,-4
COc1ccc(-c2cn3nc(N4CCC(C(=O)Nc5cccc(Cl)c5)CC4)sc3n2)cc1,15%,?,4%,78*
CCOC(=O)N1CCN(C(=O)c2ccc3c(c2)N(Cc2cc(C)ccc2C)C(=O)c2ccccc2S3=O)CC1 (stereo not given),?,-43%,89µM*,-12
CCCN1CCCc2cc(CN(CCCN3CCOCC3)C(=O)Nc3ccc(CC)cc3)ccc21,-16%,-33%,-26%,61*
CC(=O)[C@]1(N)Cc2c(O)c3c(c(O)c2[C@@H](O[C@H]2C[C@H](O)[C@H](O)CO2)C1)C(=O)c1ccccc1C3=O,.,.,10%,.
CCCCN1CC(c2nc3ccccc3n2CCCCOc2cc(C)cc(C)c2)CC1=O (stereo not given),?,-46%,6%,7
Cc1cc(NC(=O)c2ccccc2F)ccc1-c1nc2ccccc2s1,49%,0.89µM*,?,-1
COc1cc(/C=C(\C#N)c2nc3ccccc3[nH]2)ccc1OCc1ccccc1F,?,-36%,3%,9
CCOc1ccc(Nc2c(S(=O)(=O)c3ccc(Cl)cc3)cnc3ccc(OCC)cc23)cc1,?,-19%,-5%,-44
COc1cc(OC)cc(C(=O)Nc2ccc3nc4c(c(Nc5ccc(OC)c(OC)c5)c3c2)CCCC4)c1,?,-63%,-27%,85*
O=C1OC2(c3ccc(O)cc3Oc3cc(O)ccc32)c2ccccc21,9%,-7%,16%[57.5 µM],111*
Cc1ccc(OCCn2c(CCNC(=O)NC3CCCCC3)nc3ccccc32)cc1,.,.,-20%[57.5 µM],.
COc1ccccc1NC(=O)N1CCN(c2ccc3nnc(-c4ccc(F)cc4)n3n2)CC1,-16%,-24%,79µM*,5
CCCCCC(=O)N1CCC[C@H]1C(=O)N[C@@H](Cc1ccc(O)cc1)C(=O)OC,.,.,-4%[57.5 µM],.
CC(=O)NCCCCn1c2c(c3ccccc31)C(=O)NCC2,.,.,3%[57.5 µM],.
CC(=O)Nc1sc2c(c1C(=O)O)CCNC2,.,.,7%,.
CCc1ccc(NC(=O)C2CCCN(S(=O)(=O)c3cccc4nonc34)C2)cc1 (stereo not given),-6%,-15%,-1%,89*
CCC1CCCCN1CCCNC(=O)c1cc2c(=O)n(CC)c3ccccc3c2s1 (stereo not given),-1%,-10%,?,-2
Cc1cccc(N(CC(=O)NCCSCc2ccc(Cl)cc2)S(C)(=O)=O)c1C,-29%,-26%,?,?
